# Assay outcomes as filed in PubChem BioAssay.
# Rows were chosen to be rich in hits. Some 11% of all compounds tested hit in one or more screens of this group.
# HCV inhibitor = blocks hepatitis C virus. AID 651820. Potency, µM (top dose mostly 41.8 µM), usual class: inhibitors. actives 3.4% (n = 340,000). Huh7.5.1 HCVcc-Cre infection, luciferase reporter, 44 h
#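 Seed cells (1,000/well) for 4 h; treat with compound and infect with HCVcc-Cre, moi about 0.5. Incubate 44 h, then detect luciferase activity.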
# Pf growth 96h = inhibits malaria parasite growth, 96 h; actives 6.9% (n = 320,000); Potency, µM (highest dose often 28.7 µM), most hits filed as inhibitors; P. falciparum luciferase reporter growth, 96 h
#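 Compounds incubated with erythrocytes infected by luciferase-expressing P. falciparum (2% hematocrit, 0.05% parasitemia final) for 96 hours, 37 C in 5% CO2. Growth inhibition scored as decreased luciferase luminescence.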
# Pf growth 48h = P. falciparum growth inhibition at 48 hours (one generation); P. falciparum luciferase growth in erythrocytes, 48 h; Potency, µM (highest dose often 28.7 µM), hits mostly inhibitors; actives 5.9% (n = 310,000)
#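 Firefly luciferase activity from engineered P. falciparum reports growth; inhibitors lower the luminescent signal. Cultures contained 2% hematocrit erythrocytes at 0.1% final parasitemia.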
# AmpC no deterg = inhibitors of E. coli AmpC beta-lactamase without detergent | AID 485341 | AmpC nitrocefin hydrolysis, absorbance 480 nm, 0.0001% Triton | P00811 | actives 0.52% (n = 330,000) | Potency, µM (doses to about 57.1 µM), usual class: inhibitors; further: nearly all actives have a fitted effect of over 20% in size
# Target sequence (P00811 whole entry, looked up): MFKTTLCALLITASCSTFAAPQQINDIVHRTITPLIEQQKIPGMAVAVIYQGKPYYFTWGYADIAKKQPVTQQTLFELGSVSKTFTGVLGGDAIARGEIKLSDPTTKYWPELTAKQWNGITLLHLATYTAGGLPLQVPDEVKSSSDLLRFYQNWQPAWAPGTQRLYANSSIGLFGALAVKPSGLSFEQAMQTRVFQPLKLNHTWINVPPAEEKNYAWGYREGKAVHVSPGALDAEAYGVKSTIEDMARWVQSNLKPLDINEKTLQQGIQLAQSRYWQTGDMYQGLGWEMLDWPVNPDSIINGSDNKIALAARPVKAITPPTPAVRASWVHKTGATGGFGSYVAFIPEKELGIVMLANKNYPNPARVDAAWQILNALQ
#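 AmpC (5.3 nM in the dispensed reagent) in 20 mM phosphate pH 7.0 with 0.01% (detergent screen) or 0.0001% Triton X-100 was preincubated with compounds for 15 min at room temperature. Nitrocefin was then added from an 800 uM solution, and hydrolysis was followed at 480 nm.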
# AMA1 RON2 block = disrupts binding of P. falciparum AMA1 to RON2; Potency, µM (doses to about 58.2 µM), actives largely listed as inhibitors; AlphaScreen AMA1-biotinylated RON2 peptide binding; AID 720542; actives 0.2% (n = 360,000); further: nearly all actives have a fitted effect of over 45% in size
#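 AMA1 (3D7) with his tag at 25 nM final met compounds first, then biotinylated RON2 peptide at 25 nM; detection used donor plus acceptor beads, 10 µg/mL apiece, read by AlphaScreen after 30 min at room temperature.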
# AmpC inh detg = blocks E. coli AmpC beta-lactamase in detergent assay; AmpC hydrolysis of nitrocefin, absorbance 480 nm, 0.01% Triton; Potency, µM (series often up to 114 µM), most hits filed as inhibitors; actives 0.041% (n = 370,000); further: nearly all actives have a fitted effect of over 25% in size
#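 AmpC (5.3 nM in the dispensed reagent) in 20 mM phosphate pH 7.0 with 0.01% (detergent screen) or 0.0001% Triton X-100 was preincubated with compounds for 15 min at room temperature. Nitrocefin was then added from an 800 uM solution, and hydrolysis was followed at 480 nm.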
# A number is an active result; . = inactive; ? = inconclusive; / = no result shown; [ ] = remark or other dose. The call rests on the fitted dose curve; in most records, active means well fitted curve in the direction sought with a large enough effect; inconclusive means small, poorly fitted or top-dose-only effect, or another doubt; inactive means no such curve, though single readings can be large; an effect the other way counts as inactive or inconclusive.
SMILES,HCV inhibitor,Pf growth 96h,Pf growth 48h,AmpC no deterg,AMA1 RON2 block,AmpC inh detg
O=C(CSc1ccc2c(c1)OCCO2)N1CCN(c2ccccc2O)CC1,?,7.38µM,?,.,.,.
O=S(=O)(c1cccc(-c2cn3cccnc3n2)c1)N1CCOCC1,/,.,?,.,.,?
CCn1c(SCc2ccc(Cl)c(Cl)c2)nnc1C(C)NC(=O)c1ccc(OC)cc1 (stereo unspecified),.,?,.,.,.,.
Cc1ccc(O)c(NC(=O)c2cc(-c3ccccc3)on2)c1,.,.,?,.,.,.
C#Cc1ccc(CN2CCC(Oc3cc(C(=O)NC4CC4)ccc3OC)CC2)cc1,.,.,13.1µM,.,.,?
O=C(Nc1cc(-c2nc3ccccc3o2)ccc1Cl)c1sc2c([N+](=O)[O-])cccc2c1Cl,/,/,/,/,/,.
COc1cc(-c2cc3n(C)c(C)c(CCC(=O)O)c(=O)n3n2)cc(OC)c1OC,/,/,/,/,/,.
Cc1cc(C)c2nc(N3CCC(C(=O)N4CCN(c5ncccn5)CC4)CC3)sc2c1,.,.,/,.,.,.
O=C(Nc1ccc(Cl)cc1)OC1CN2CCC1CC2 (stereo unspecified),.,.,.,.,.,.
Cc1ccc(CSc2nc(-c3ccccc3C)nc3c2Cc2c(CO)cnc(C)c2O3)cc1,/,/,/,/,/,.
CN1CC(=O)N(CC(=O)Nc2ccc(OC(F)(F)F)cc2)c2ccccc2C1=O,/,/,/,/,/,.
COc1ccc(NC(=O)Nc2nnc(CC(=O)NCc3ccccc3)s2)cc1,.,.,.,?,.,.
Cc1ccc(C2(C)NC(=O)N(CC(=O)N3CCN(S(=O)(=O)c4cccc(F)c4)CC3)C2=O)cc1 (stereo unspecified),.,11.7µM,.,.,.,.
Cc1cccc2cc3c(N)c(C(=O)Nc4ccc(N5CCOCC5)cc4)sc3nc12,3.98µM,?,?,.,.,.
CCCNC(=O)c1n[nH]c(=O)c2ccccc12,.,.,.,.,.,.
CCOC(=O)C1(Cc2cccc(OC)c2)CCN(Cc2ccccc2OC)CC1,?,.,.,.,.,.
COc1ccc(CCNC(=S)NC(=O)c2ccccc2)cc1C,?,.,.,11µM,.,.
CN(CCc1ccccc1)C(=O)c1ccc(NC(=O)Cc2cccc(NC(=O)C3CCN(C(=O)CCc4ccccc4)CC3)c2)cc1,.,/,/,/,.,/
CCc1ccc(Nc2cc(C)nc3nc(Cc4ccc(Cl)cc4)nn23)cc1,/,/,/,/,/,.
COc1ccc(/C=C2\Sc3ccc(C(=O)N4CCN(Cc5ccccc5)CC4)cc3N(C)C2=O)cc1OC,3.55µM,?,?,.,.,.
COc1ccc(S(=O)(=O)NCc2ccc(C(=O)N3CCN(c4ccccn4)CC3)cc2)cc1,.,?,?,.,.,.
CC(NC(=O)CCNS(=O)(=O)c1ccc2c(c1)oc(=O)n2C)c1ccccc1 (stereo unspecified),.,.,.,.,.,?
COc1cccc(NC(=O)c2ccco2)c1,.,.,.,.,.,.
CN(C)CCN(Cc1cccs1)S(=O)(=O)c1csc(C(N)=O)c1,.,?,.,.,.,.
O=C1CN(C(=O)CN2C(=O)NC(c3ccccc3)(c3ccccc3)C2=O)c2ccccc2N1,.,/,/,.,.,/
SMILES,HCV inhibitor,Pf growth 96h,Pf growth 48h,AmpC no deterg,AMA1 RON2 block,AmpC inh detg
Cc1cccc(CNC(=O)CN2C(=O)CCCc3ccccc32)c1,/,/,/,/,/,.
Cc1c2cnn(CC(=O)NCCc3ccccc3)c(=O)c2c(C)n1Cc1ccccc1Cl,/,/,/,/,/,.
CCCNC(=O)C1CCN(S(=O)(=O)c2ccc3c(c2)CCCN3C(C)=O)CC1,/,/,/,/,/,.
COc1ccc(NC(=O)c2cccnc2NCCc2ccccc2)cc1,?,1.47µM,?,.,.,.
CCOc1ccc(CCNC(=O)c2cc3cccc4c3n2CCS4)cc1,/,/,/,/,/,.
Cc1ccc(-c2nn(-c3cc(N4CCNCC4)ccc3[N+](=O)[O-])c(=O)c3ccccc23)cc1,?,.,?,.,.,.
COCCCNc1nc2c(c(=O)n(C)c(=O)n2C)n1Cc1cccc(OC)c1,?,?,.,.,.,.
COc1ccc(C(=O)NC(=S)NNC(=O)c2ccncc2)cc1Br,.,?,13.1µM,.,.,.
CN(Cc1ccccc1)C(=O)c1nc2ccccn2c1CN1CCCC1c1nccs1 (stereo unspecified),.,?,6.6µM,.,.,.
COc1ccc(O)c(/C=N/NC(=S)Nc2cccc(S(=O)(=O)N(C)C)c2)c1,?,4.65µM,4.15µM,.,.,?
CC1CCCN(CCOc2ccc3ccccc3c2Br)C1 (stereo unspecified),11.2µM,?,?,.[2.29 µM],.,.
O=C(N/N=C/c1ccccc1O)NC12CC3CC(CC(C3)C1)C2,.,2.6µM,1.2µM,.,.,.
CCCn1c(C)cc(=O)c2cc(NC(=O)c3cnccn3)ccc21,2.2µM,.,.,.,.,.
CN1CCN(C(=O)c2cc3sccc3n2CC(=O)c2ccccc2)CC1,.,.,.,.,.,?
CC(C)Cc1nc(N2CCC(C(N)=O)CC2)c2nnn(Cc3ccccc3)c2n1,.,10.4µM,14.7µM,.,.,.
CCN(C(=O)CN1C(=O)S/C(=C\C=C\c2ccccc2)C1=O)C1CCS(=O)(=O)C1 (stereo unspecified),.,4.1µM,7.4µM,.,.,.
COc1cc(S(=O)(=O)NCCCN2CCOCC2)ccc1Cl,.,/,.,.,.,.
COC(=O)C1=CN(C(C)c2ccccc2)C=C(C(=O)OC)C1c1cc(OC)c(OC)c(OC)c1 (stereo unspecified),.,.,1.47µM,.,.,.
Cc1cc(C)cc(NC(=O)C2C3C=CC4(O3)C2C(=O)N(CCN2CCCCC2)C4C(=O)NC2CCCCC2)c1 (stereo unspecified),.,10.4µM,?,.,.,.
CCOC(=O)c1c(C)oc2c1c(C=NCCO)c(O)c1ccccc12,.,13µM,?,.,.,.
CCc1ccc2[nH]c(=O)c(C3C(C#N)=C(N)Oc4c3ccc3cccnc43)cc2c1 (stereo unspecified),11.2µM,?,?,.,.,.
O=C(CCN1C(=O)/C(=C/c2ccccc2)SC1=S)NCCc1ccc(O)cc1,?,11.7µM,.,.,.,.
c1ccc(-c2oc3ncnc(NCCCN4CCOCC4)c3c2-c2ccccc2)cc1,5.6µM,?,?,.,.,.
CCc1cc2c(NCc3ccccc3)nc(C)nc2s1,7.9µM,.,.,.,.,.
